For part of these data: Potency and affinity values are given separately. Activity calls are given as the source filed them. Numbered stars: 1 amine (or outer) side, 2 acyl side, 3 side chain; on linkers, the order of the positions; unused ones are H or OH. Bridge positions count the residues as written; N and C are the ends. Square brackets hold non-standard residues; d marks the D form. Peptide text beside a SMILES is read from it. I, II: the chains in the order shown. Actinocin(9to1) = Cc1c2oc3c(C)ccc(C(=O)[*:1])c3nc-2c(C(=O)[*:2])c(N)c1=O; NMeV = CN[C@H](C(=O)O)C(C)C; Sar = CNCC(=O)O
Columns and labels:
[1] = Ebola virus entry assay, green fluorescence channel
[2] = Ebola virus entry assay, blue channel fluorescence
[3] = Ebola virus entry assay, green fluorescence channel; remark: listed apart in the source
[4] = Ebola virus entry assay, ratio channel readout
[5] = Ebola virus entry assay, ratio channel
[6] = Ebola virus entry assay, green channel fluorescence
[7] = Ebola virus entry assay, blue channel fluorescence; remark: listed apart in the source
[8] = Ebola virus entry assay, reporter ratio channel
[9] = Ebola virus entry assay, blue channel (ratio component)
[10] = Ebola virus entry reporter assay, green channel fluorescence
[11] = qHTS profiling of the MIPE4 collection as inhibitors of Plasmodium falciparum (3D7) proliferation (AID 743344);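 further: scaled between DMSO vehicle wells and 0.29 µM artemisinin as full inhibition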; settings: P. falciparum 3D7 in erythrocytes, SYBR Green DNA fluorescence, 72 h; at 28.5 µM (top of the series) unless noted
Summary of the method: (§1)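 Parasite DNA was quantified by SYBR Green I fluorescence (ex 485, em 535 nm) after overnight lysis in saponin/Triton buffer at room temperature. Cultures at 0.3% parasitemia and 2.5% hematocrit were first exposed to compound for 72 h at 37 C; signals were normalised to artemisinin (0.29 uM) and vehicle wells.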

[12] = qHTS profiling of the MIPE4 collection as inhibitors of Plasmodium falciparum (DD2) proliferation (AID 743345); settings: P. falciparum Dd2 in erythrocytes, SYBR Green DNA, 72 h; at 28.5 µM (top of the series) unless noted
Summary of the method: as §1

[13] = qHTS profiling of the MIPE4 collection as inhibitors of Plasmodium falciparum (DD2) proliferation (Rep 2) (AID 743346); settings: P. falciparum Dd2 in erythrocytes, SYBR Green DNA, 72 h; at 28.5 µM (top of the series) unless noted
Summary of the method: as §1

[14] = qHTS profiling of the MIPE4 collection as inhibitors of Plasmodium falciparum (HB3) proliferation (AID 743347);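 further: plate controls were DMSO vehicle wells for no effect and artemisinin wells for full effect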; settings: P. falciparum HB3 in erythrocytes, SYBR Green DNA, 72 h; at 28.5 µM (top of the series) unless noted
Summary of the method: as §1

[15] = Ebola virus entry assay, blue channel fluorescence; remark: listed apart in the source
[16] = AC50: Channel type: primary unless noted, outcome: Channel type: primary unless noted
Wherever efficacy is given: 0% is about no effect.

CCC(C(N)=O)N1CCCC1=O (configuration not stated)
inactive: efficacy [1] -12.2% | outcome [2] | outcome [3] | outcome [4] | outcome [5] | outcome [6] | outcome [7] | outcome [8, 16] | outcome [9]

CN1C(CCl)Nc2cc(Cl)c(S(N)(=O)=O)cc2S1(=O)=O (configuration not stated)
inactive: efficacy [1] -11.6% | outcome [2] | outcome [3] | outcome [4] | outcome [5] | outcome [6] | outcome [7] | outcome [8, 16] | outcome [9]

CO/N=C1\CN(c2nc3c(cc2F)c(=O)c(C(=O)O)cn3C2CC2)CC1CN (configuration not stated)
inactive: efficacy [1] -13.2% | outcome [2] | outcome [3] | outcome [4] | outcome [5] | outcome [6] | outcome [7] | outcome [8, 16] | outcome [9]

CCOC(=O)[C@H](CCc1ccccc1)N[C@@H](C)C(=O)N1Cc2cc(OC)c(OC)cc2C[C@H]1C(=O)O
inactive: efficacy [1] 30.5% | outcome [2] | outcome [3] | outcome [4] | outcome [5] | outcome [6] | outcome [7] | outcome [8, 16] | outcome [9]

CC(C)c1c(C(=O)Nc2ccccc2)c(-c2ccccc2)c(-c2ccc(F)cc2)n1CC[C@@H](O)C[C@@H](O)CC(=O)O
inactive: efficacy [1] 32.2% | outcome [2] | outcome [3] | outcome [4] | outcome [5] | outcome [6] | outcome [8, 16] | outcome [9] | outcome [10]

O=P1(NCCCl)OCCCN1CCCl (configuration not stated)
107%: growth, % of control [14]
97.2%: parasite growth remaining, % of DMSO control (lower = more inhibition) [12]
110%: parasite growth, % of control (lower = inhibition) [13]
inactive: efficacy [1] 14.4% | outcome [2] | outcome [3] | outcome [4] | outcome [15] | outcome [6] | outcome [7] | outcome [8, 16] | outcome [9] | outcome [10]
62.8%: parasite growth, % of DMSO control [11]

NCC1(CC(=O)O)CCCCC1
75.9%: parasite growth, % of control (lower = inhibition) [13]
87.6%: parasite growth remaining, % of DMSO control (lower = more inhibition) [12]
58.3%: parasite growth, % of DMSO control [11]
inactive: efficacy [1] -9.69% | outcome [2] | outcome [3] | outcome [4] | outcome [5] | outcome [6] | outcome [7] | outcome [8, 16] | outcome [9]
94.9%: growth, % of control [14]

N[C@@H]1C[C@H]1c1ccccc1
inactive: efficacy [1] -26.4% | outcome [2] | outcome [3] | outcome [4] | outcome [5] | outcome [6] | outcome [7] | outcome [8, 16] | outcome [9] | outcome [10]

Cc1c2oc3c(C)ccc(C(=O)N[C@@H]4C(=O)N[C@H](C(C)C)C(=O)N5CCC[C@H]5C(=O)N(C)CC(=O)N(C)[C@@H](C(C)C)C(=O)O[C@@H]4C)c3nc-2c(C(=O)N[C@@H]2C(=O)N[C@H](C(C)C)C(=O)N3CCC[C@H]3C(=O)N(C)CC(=O)N(C)[C@@H](C(C)C)C(=O)O[C@@H]2C)c(N)c1=O (I: T[dV]P[Sar][NMeV] / II: T[dV]P[Sar][NMeV]; ester I:1-I:C, II:1-II:C; linker I:N-II:N via Actinocin(9to1))
inactive: efficacy [1] 27.3% | outcome [2] | outcome [3] | outcome [4] | outcome [5] | outcome [6] | outcome [7] | outcome [8, 16] | outcome [9]

CCCCc1ncc(/C=C(\Cc2cccs2)C(=O)O)n1Cc1ccc(C(=O)O)cc1
inactive: efficacy [1] -11.8% | outcome [2] | outcome [3] | outcome [4] | outcome [5] | outcome [6] | outcome [7] | outcome [8, 16] | outcome [9] | outcome [10]

CC1(C)S[C@@H]2[C@H](NC(=O)[C@H](N)c3ccccc3)C(=O)N2[C@H]1C(=O)O
inactive: efficacy [1] -14% | outcome [2] | outcome [3] | outcome [4] | outcome [5] | outcome [6] | outcome [7] | outcome [8, 16] | outcome [9] | outcome [10]

CC(=O)Nc1nnc(S(N)(=O)=O)s1
inactive: efficacy [1] -19.1% | outcome [2] | outcome [3] | outcome [4] | outcome [15] | outcome [7] | outcome [8, 16] | outcome [9] | outcome [10]

O=C(O)c1ccc(-n2nc(-c3ccccc3O)nc2-c2ccccc2O)cc1
inactive: efficacy [1] 48% | outcome [2] | outcome [3] | outcome [4] | outcome [15] | outcome [7] | outcome [8, 16] | outcome [10]

CN1C(=O)CC(C)(c2ccccc2)C1=O (configuration not stated)
inactive: efficacy [1] -45.4% | outcome [2] | outcome [3] | outcome [4] | outcome [15] | outcome [7] | outcome [8, 16] | outcome [9] | outcome [10]

CN1CCN(C(=O)O[C@H]2c3nccnc3C(=O)N2c2ccc(Cl)cn2)CC1
97.2%: growth, % of control [14]
95.4%: parasite growth, % of DMSO control [11]
98.2%: parasite growth remaining, % of DMSO control (lower = more inhibition) [12]
inactive: efficacy [1] 27.7% | outcome [2] | outcome [3] | outcome [4] | outcome [15] | outcome [6] | outcome [7] | outcome [8, 16] | outcome [9]
86.8%: parasite growth, % of control (lower = inhibition) [13]

O=C1NC(c2ccccc2)(c2ccccc2)C(=O)N1COP(=O)(O)O
inactive: efficacy [1] -16% | outcome [2] | outcome [3] | outcome [4] | outcome [5] | outcome [6] | outcome [7] | outcome [8, 16] | outcome [9] | outcome [10]

C[C@]12CC[C@@H]3c4ccc(O)cc4C[C@@H](CCCCCCCCCS(=O)CCCC(F)(F)C(F)(F)F)[C@H]3[C@@H]1CC[C@@H]2O (some centres not stated)
inactive: efficacy [1] 40.4% | outcome [2] | outcome [3] | outcome [4] | outcome [5] | outcome ([8]; Channel type: confirmation) | outcome ([8]; Channel type: primary) | outcome [9]

Cc1nc(-c2ccc(OCC(C)C)c(C#N)c2)sc1C(=O)O
inactive: efficacy [1] 65.9% | outcome [2] | outcome [3] | outcome [4] | outcome [15] | outcome [7] | outcome [8, 16] | outcome [9] | outcome [10]

— PubChem BioAssay (NCATS)
